FBA Mtb inh – Mtb fructose-bisphosphate aldolase inhibition; P9WQA3; purified M. tuberculosis FBA, fluorescence read-out; inhibition, % at 1 µM; actives 2.3% (n = 360,000); in the data active = inhibition above about 27%;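 note: 0% = vehicle and 100% = reference inhibitor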
Rv3671c protease – inhibitors of M. tuberculosis serine protease Rv3671c; actives 0.048% (n = 320,000); P9WHR9; inhibition, % at 5.96 µM; AID 2606; in the data active = inhibition above about 38%;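 note: extracellular domain of Rv3671c used as enzyme; 0% = enzyme with DMSO and 100% = no enzyme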
Target sequence (P9WHR9 whole entry, looked up, the tested form may be a part): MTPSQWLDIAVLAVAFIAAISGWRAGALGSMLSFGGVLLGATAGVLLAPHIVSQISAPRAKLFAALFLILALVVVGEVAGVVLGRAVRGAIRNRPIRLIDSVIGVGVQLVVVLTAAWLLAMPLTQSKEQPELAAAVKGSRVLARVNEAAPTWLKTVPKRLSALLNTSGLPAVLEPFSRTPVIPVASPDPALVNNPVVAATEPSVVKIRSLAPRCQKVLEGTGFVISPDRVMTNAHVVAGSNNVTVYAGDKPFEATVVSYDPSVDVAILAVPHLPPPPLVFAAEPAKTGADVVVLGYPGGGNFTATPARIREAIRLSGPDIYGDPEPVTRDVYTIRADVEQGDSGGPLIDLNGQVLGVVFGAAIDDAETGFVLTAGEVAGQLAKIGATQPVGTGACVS
GDH-TPI counter – inhibits GDH-TPI coupling enzymes, artifact for Mtb FBA screen | GDH-TPI coupled enzyme counterscreen, NADH absorbance | inhibition, % at 4.8 µM | actives 1.2% (n = 360,000) | AID 588335; in the data active = inhibition above about 30%;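 note: 0% = DMSO wells and 100% = wells lacking the enzyme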
Mtb UGM inh – inhibitors of M. tuberculosis UDP-galactopyranose mutase; P9WIQ1; purified UGM, fluorescence polarization probe displacement; inhibition, % at 10 µM; actives 0.06% (n = 320,000); AID 504406; in the data active = inhibition above about 10%, passing the limit was not always enough
Active calls of the source: *. In the library only some 3.5% were active in any assay of this set; here they are far more common.

CCC(C)N(C(=O)COC(=O)c1ccc(N)c([N+](=O)[O-])c1)C1CCS(=O)(=O)C1 (centres undefined) was read as FBA Mtb inh -1 and GDH-TPI counter 1.
Screening Cc1nc2cc(-c3ccccc3)sc2c(=O)n1N returned FBA Mtb inh 1, Rv3671c protease -11, GDH-TPI counter 5 and Mtb UGM inh 4.
COc1ccc(C(=O)NCCCN2CCOCC2)cc1 was read as FBA Mtb inh 2, Rv3671c protease 5, GDH-TPI counter 7 and Mtb UGM inh 2.
For Cc1ccc(C(=O)N=c2sccn2C)o1 the results were FBA Mtb inh -2, Rv3671c protease -4, GDH-TPI counter 33* and Mtb UGM inh -2.
CCOC(=O)c1nn(-c2ccc3c(c2)CCN3C(C)=O)cc1O was read as FBA Mtb inh active, Rv3671c protease -17, GDH-TPI counter 26 and Mtb UGM inh 1.
`COC(=O)C1=CNC=C(C(=O)OC)C1c1ccc(C(=O)OC)cc1` gave FBA Mtb inh 115*, Rv3671c protease -5, GDH-TPI counter 4 and Mtb UGM inh 0.
For CNc1oc(-c2ccc(Cl)cc2)nc1C#N the results were FBA Mtb inh active, Rv3671c protease -1, GDH-TPI counter 0 and Mtb UGM inh 2.
`COc1ccc(C(=O)C2CCCN(C(=O)c3csc(SC)n3)C2)cc1F` (centres undefined) gave FBA Mtb inh 0 and GDH-TPI counter -1.
`COC(=O)c1ccccc1-c1ccc(/C=N/Nc2nc(N3CCCC3)nc(N3CCCC3)n2)o1` gave FBA Mtb inh 23, Rv3671c protease -1, GDH-TPI counter 61* and Mtb UGM inh 1.
O=C1NC(=S)N/C1=C\C=C\c1ccccc1 was read as FBA Mtb inh 1, Rv3671c protease 4, GDH-TPI counter 33* and Mtb UGM inh 0.
Screening COc1ccc(/C=N/NC(=O)c2[nH]c3ccc(Br)cc3c2-c2ccccc2)c(C(=O)O)c1OC returned FBA Mtb inh 7, Rv3671c protease -15, GDH-TPI counter 39* and Mtb UGM inh 0.
C#CCOc1ccc(C2C3=C(CC(C)(C)CC3=O)N(CC(=O)O)C3=C2C(=O)CC(C)(C)C3)cc1OC was read as FBA Mtb inh 2, Rv3671c protease 2, GDH-TPI counter 6 and Mtb UGM inh 5.
For O=C(N/N=C/c1ccccn1)c1c[nH]c2ccccc12 the results were FBA Mtb inh 3, Rv3671c protease 2, GDH-TPI counter 21 and Mtb UGM inh 3.
Screening COc1ccc(NC(=O)Cn2nnc(C(=O)NCCc3ccc(OC)c(OC)c3)c2N)c(OC)c1 returned FBA Mtb inh -1, Rv3671c protease 0, GDH-TPI counter 0 and Mtb UGM inh 1.
CC(=O)Nc1cnc(-c2ccccc2C(C)=O)cn1 was read as FBA Mtb inh 0 and GDH-TPI counter 7.
`CC(O)CNc1cc(N)c([N+](=O)[O-])cc1[N+](=O)[O-]` (centres undefined) gave FBA Mtb inh -5, Rv3671c protease -4, GDH-TPI counter 43* and Mtb UGM inh -4.
For CC(C)(C)n1nnnc1C(c1cc2cc3c(cc2[nH]c1=O)OCCO3)N1CCSCC1 (centres undefined) the results were FBA Mtb inh 34*, Rv3671c protease -2, GDH-TPI counter 12 and Mtb UGM inh 1.
`O=C(Oc1cc2oc(=O)c3c(c2cc1Cl)CCCC3)c1cccs1` gave FBA Mtb inh 173*, Rv3671c protease -6, GDH-TPI counter 10 and Mtb UGM inh 2.
`O=C(COc1cccc(F)c1)Nc1nc(-c2ccncc2)cs1` gave FBA Mtb inh 2, Rv3671c protease -4, GDH-TPI counter 1 and Mtb UGM inh -4.
`CCNC(=O)c1cc2c(=O)n3cccc(C)c3nc2n(CCc2ccccc2)c1=N` gave FBA Mtb inh active, Rv3671c protease -2, GDH-TPI counter 9 and Mtb UGM inh 8.
For O=C(OCC(=O)N1CCCCCC1)c1cccc(Cl)c1 the results were FBA Mtb inh -2, Rv3671c protease 2, GDH-TPI counter 1 and Mtb UGM inh 1.
For O=C(COc1ccccc1Cl)NNC(=O)c1ccc2c(=O)n3c(nc2c1)CCC3 the results were FBA Mtb inh 6, Rv3671c protease -8, GDH-TPI counter 10 and Mtb UGM inh 1.
O=C(Nc1c(-c2ccc(Cl)cc2)[nH][nH]c1=O)c1ccccn1 was read as FBA Mtb inh -1.
Screening Cn1c(=O)n(C)c2cc(/C=N/NC(=S)NCc3ccccc3)ccc21 returned FBA Mtb inh 1, Rv3671c protease -2, GDH-TPI counter 34* and Mtb UGM inh 1.
CN(C)c1nc(NNC(=O)c2ccccc2)nc(N(C)C)n1 was read as FBA Mtb inh 6 and GDH-TPI counter 14.
`CN(c1ccccc1)c1ccc(/C=N/NC(=O)CC#N)cc1` gave FBA Mtb inh 9, Rv3671c protease 8, GDH-TPI counter 31* and Mtb UGM inh 3.
Screening Cc1ccc(C(=O)C(C)OC(=O)CNS(=O)(=O)c2ccc(C)cc2)cc1 (centres undefined) returned FBA Mtb inh 0, Rv3671c protease -4, GDH-TPI counter -2 and Mtb UGM inh 2.
`COc1ccc2cc3cc(C(=O)NCCCN4CCC(C)CC4)oc3nc2c1` gave FBA Mtb inh active, Rv3671c protease 6, GDH-TPI counter 32* and Mtb UGM inh 6.
`COc1ccc(N2C(=O)/C(=C/N(C)C)NC2=S)cc1` gave FBA Mtb inh -4, Rv3671c protease -4, GDH-TPI counter 18 and Mtb UGM inh 1.
For NC(=O)c1c(NC(=O)C2COc3ccccc3O2)sc2c1CCN(Cc1ccccc1)C2 (centres undefined) the results were FBA Mtb inh 6, Rv3671c protease -3, GDH-TPI counter 27 and Mtb UGM inh 19*.
`CCOC(=O)c1ccc(N2C(=O)CC(N3CCC(O)(c4ccc(Cl)cc4)CC3)C2=O)cc1` (centres undefined) gave FBA Mtb inh 2, Rv3671c protease -4, GDH-TPI counter 39* and Mtb UGM inh 1.
`CCOC(=O)C1C(=O)NC(C(=O)OCC)(C(=O)OCC)C1C(C)CC` (centres undefined) gave FBA Mtb inh -4 and GDH-TPI counter -11.
`O=C(NC1CCN(S(=O)(=O)c2ccccc2)CC1)c1ccc(F)cc1` gave FBA Mtb inh 2, Rv3671c protease -7, GDH-TPI counter -4 and Mtb UGM inh 8.
Screening Cc1cccc(S(=O)(=O)Nc2nc3ccccc3nc2NCC2CCCO2)c1 (centres undefined) returned FBA Mtb inh 4, Rv3671c protease 16, GDH-TPI counter 33* and Mtb UGM inh 1.
`COc1ccccc1N(C(=O)c1snc(C(N)=O)c1N)C(C(=O)NCc1ccccc1)c1ccc(O)cc1` (centres undefined) gave FBA Mtb inh 18 and GDH-TPI counter 2.
`CC(NC(=O)CCCc1ccccc1)c1ccncc1` (centres undefined) gave FBA Mtb inh 0, Rv3671c protease -8, GDH-TPI counter -4 and Mtb UGM inh 0.
For CCCCn1c(O)c(/C=N/N2CCOCC2)c(=O)[nH]c1=S the results were FBA Mtb inh 3, Rv3671c protease -1, GDH-TPI counter 37* and Mtb UGM inh 0.
For COc1ccccc1OCC(=O)Nc1ccc(-c2nnc(-c3ccco3)o2)cc1 the results were FBA Mtb inh 1, Rv3671c protease -4, GDH-TPI counter 23 and Mtb UGM inh 1.
CN(C)c1ccc(C(=O)c2ccc(N(C)C)cc2)cc1 was read as FBA Mtb inh 2, Rv3671c protease 2, GDH-TPI counter 40* and Mtb UGM inh 3.
COc1ccc(N(C(=O)/C=C/c2ccccc2)C2=CC3CCC(C2)N3C)cc1 (centres undefined) was read as FBA Mtb inh -4, Rv3671c protease 1, GDH-TPI counter 14 and Mtb UGM inh -2.

Bioassay records (PubChem BioAssay)
